# Measurements as given in publication PMC11062922 (Nature Chemical Biology, 2023).
# Where two headings read alike, the source gives them in different places.
# What was measured:
# Set-up in all cases: species or system human, MV4-11 + K-562 + COLO205 + SK-N-BE2 + OVCAR-8
# CAMKK2 = details: read-out: apparent Kd, compound concentrations: 100 nM and 1000 nM (sheet 'Samples'), n = 1
# CDK16 = details: read-out: apparent Kd, n = 1
# PIP4K2C = details: read-out: apparent Kd, compound concentrations: 100 nM and 1000 nM (sheet 'Samples'), n = 1
# PRKACA = details: read-out: apparent Kd, n = 1
# PRKACB = details: read-out: apparent Kd, compound concentrations: 100 nM and 1000 nM (sheet 'Samples'), n = 1
# ATM = details: read-out: apparent Kd, n = 1
# CSNK1D = details: read-out: apparent Kd; compound concentrations:100 nM and 1000 nM (sheet 'Samples'); n = 1
# MAPK9 = details: read-out: apparent Kd, n = 1
# BCR = details: read-out: apparent Kd; compound concentrations: 100 nM and 1000 nM (sheet 'Samples'), CATDS: 2.3215110623404499E-2; n = 1
# EPHA4 = details: read-out: apparent Kd, compound concentrations: 100 nM and 1000 nM (sheet 'Samples'), n = 1
# EPHA5 = details: read-out: apparent Kd, compound concentrations: 100 nM and 1000 nM (sheet 'Samples'), n = 1
# MAPK10 = details: read-out: apparent Kd, compound concentrations: 100 nM and 1000 nM (sheet 'Samples'), n = 1
# PRKAG2 = details: read-out: apparent Kd, compound concentrations: 100 nM and 1000 nM (sheet 'Samples'), n = 1
# TNK1 = details: read-out: apparent Kd, compound concentrations: 100 nM and 1000 nM (sheet 'Samples'), n = 1
# STK4 = details: read-out: apparent Kd, n = 1
# RPS6KA4 = details: read-out: apparent Kd, n = 1
# STK16 = details: read-out: apparent Kd, compound concentrations: 100 nM and 1000 nM (sheet 'Samples'), n = 1
# AURKA = details: read-out: apparent Kd, n = 1
# CHEK1 = details: read-out: apparent Kd, n = 1
# MARK3 = details: read-out: apparent Kd; compound concentrations:100 nM and 1000 nM (sheet 'Samples'); n = 1
# [1] = compound concentrations:100 nM and 1000 nM (sheet 'Samples')
smiles,measurement,setting,value
Cl.Cl.NCC(NC(=O)c1cc(-c2ccnc3[nH]ccc23)cs1)c1ccccc1.NCC(NC(=O)c1cc(-c2ccnc3[nH]ccc23)cs1)c1ccccc1 (stereo not shown) [GSK1229959A],potency estimated from few doses,CAMKK2; CATDS: 1.7349658835090001E-2,1720 nM
same,potency estimated from few doses,"CDK16; compound concentrations: 100 nM and 1000 nM (sheet 'Samples'), CATDS: 1.6665892971292499E-2",2280 nM
same,potency estimated from few doses,PIP4K2C; CATDS: 1.6714878320236801E-2,2230 nM
same,potency estimated from few doses,"PRKACA; compound concentrations: 100 nM and 1000 nM (sheet 'Samples'), CATDS: 5.4700328593155198E-2",27.5 nM
same,potency estimated from few doses,PRKACB; CATDS: 4.1114005800974601E-2,56 nM
Cc1cc(NC(=O)c2cccc(NC(=O)/C=C/CN(C)C)c2)ccc1Nc1nccc(-c2cccnc2)n1 [JNK-IN-7],potency estimated from few doses,ATM; [1],273 nM
same,potency estimated from few doses,CSNK1D,1190 nM
same,potency estimated from few doses,MAPK9; [1],6.45 nM
Cl.Cn1c(=O)c(Cc2ccccc2F)cc2cnc(NC3CCOCC3)nc21 [RO3305377-001],potency estimated from few doses,BCR,783 nM
same,potency estimated from few doses,CAMKK2; CATDS: 1.7496919808973301E-2,1640 nM
same,potency estimated from few doses,EPHA4; CATDS: 2.0796665862367499E-2,1010 nM
same,potency estimated from few doses,EPHA5; CATDS: 2.9701717682633799E-2,481 nM
same,potency estimated from few doses,MAPK10; CATDS: 2.2981904071827101E-2,800 nM
same,potency estimated from few doses,"MAPK9; compound concentrations: 100 nM and 1000 nM (sheet 'Samples'), CATDS: 2.8205864879245399E-2",529 nM
same,potency estimated from few doses,PIP4K2C; CATDS: 1.61438790686462E-2,2170 nM
same,potency estimated from few doses,PRKACB; CATDS: 1.8562598651845501E-2,1370 nM
same,potency estimated from few doses,PRKAG2; CATDS: 2.6904980441579199E-2,578 nM
same,potency estimated from few doses,TNK1; CATDS: 3.75321125845825E-2,325 nM
NS(=O)(=O)c1ccc(N/N=C2\C(=O)Nc3ccc4ncccc4c32)cc1 [GW305178X],potency estimated from few doses,"STK4; compound concentrations: 100 nM and 1000 nM (sheet 'Samples'), CATDS: 4.4831401788358302E-2",1360 nM
CN[C@H](C#Cc1c(F)ccc2c1/C(=C/c1[nH]ccc1OC)C(=O)N2)CO.Cl [RO0283049-001],potency estimated from few doses,"CDK16; compound concentrations: 100 nM and 1000 nM (sheet 'Samples'), CATDS: 4.8469274935302599E-2",167 nM
same,potency estimated from few doses,MAPK10; CATDS: 2.5716910898498702E-2,751 nM
same,potency estimated from few doses,"MAPK9; compound concentrations: 100 nM and 1000 nM (sheet 'Samples'), CATDS: 5.4093082413128303E-2",135 nM
same,potency estimated from few doses,"RPS6KA4; compound concentrations: 100 nM and 1000 nM (sheet 'Samples'), CATDS: 3.14855312856318E-2",432 nM
same,potency estimated from few doses,STK16; CATDS: 2.2828381206070801E-2,1110 nM
same,potency estimated from few doses,"STK4; compound concentrations: 100 nM and 1000 nM (sheet 'Samples'), CATDS: 2.6680938989094499E-2",674 nM
Cn1cc(C2=C(c3ccc(OC[C@@H](O)CO)cc3)C(=O)NC2=O)c2ccccc21 [RO3208546-000],potency estimated from few doses,EPHA4; CATDS: 3.51410618583008E-2,1520 nM
same,potency estimated from few doses,EPHA5; CATDS: 3.9302113752780102E-2,1120 nM
same,potency estimated from few doses,PRKAG2; CATDS: 4.1666716087244697E-2,967 nM
same,potency estimated from few doses,TNK1; CATDS: 0.384256828153267,31.7 nM
CC(C)N1CC(=O)N(C)c2cnc(Nc3cccc(S(=O)(=O)CCN4CCOCC4)c3)nc21 [BI00009348],potency estimated from few doses,"ATM; compound concentrations: 100 nM and 1000 nM (sheet 'Samples'), CATDS: 0.21813144295739101",112 nM
same,potency estimated from few doses,STK16; CATDS: 5.8221493759355002E-2,1180 nM
O=C(Nc1n[nH]c2nc(-c3ccccc3O)ccc12)C1CC1 [SB-711880],potency estimated from few doses,AURKA; [1],286 nM
same,potency estimated from few doses,CHEK1; [1],967 nM
same,potency estimated from few doses,MARK3,1610 nM
same,potency estimated from few doses,STK4; [1],345 nM
CN(C)c1ccc2c(c1)/C(=C/Nc1ccc(S(N)(=O)=O)cc1)C(=O)N2 [GW416469X],potency estimated from few doses,"STK4; compound concentrations: 100 nM and 1000 nM (sheet 'Samples'), CATDS: 7.4915408427864094E-2",1510 nM
CCn1c(-c2nonc2N)nc2cncc(C(=O)N3CC[C@H](N)C3)c21.Cl [SB-772077-B],potency estimated from few doses,PRKACA; [1],790 nM
same,potency estimated from few doses,RPS6KA4; [1],82.6 nM
Nc1nccc(-c2ccc3c(N)n[nH]c3c2)n1 [GSK1034945A],potency estimated from few doses,MARK3,1040 nM
NS(=O)(=O)c1ccc(N/N=C2\C(=O)Nc3ccc(-c4cnco4)cc32)cc1 [GW276655_KCGS],potency estimated from few doses,CDK16; [1],1880 nM
CC(C)(CO)CNC(=O)c1ccc2c(c1)/C(=N/Nc1ccc(S(N)(=O)=O)cc1)C(=O)N2 [GW301784X],potency estimated from few doses,CDK16; [1],53 nM
O=C1N=C(NCCc2cccs2)S/C1=C\c1ccc2ncccc2c1 [RO4508348-000],potency estimated from few doses,"ATM; compound concentrations: 100 nM and 1000 nM (sheet 'Samples'), CATDS: 0.23427621692245501",314 nM
CNCC1CCn2c(c(C3=C(c4cn(C)c5ccccc45)C(=O)NC3=O)c3ccccc32)C1 (stereo not shown) [RO0318676-000],potency estimated from few doses,"CHEK1; compound concentrations: 100 nM and 1000 nM (sheet 'Samples'), CATDS: 3.6585074112693398E-2",754 nM
same,potency estimated from few doses,EPHA4; CATDS: 2.83796334007482E-2,1680 nM
NS(=O)(=O)c1cccc(-c2ccc3c(NC(=O)C4CC4)n[nH]c3c2)c1 [SB-741905],potency estimated from few doses,"ATM; compound concentrations: 100 nM and 1000 nM (sheet 'Samples'), CATDS: 0.31609765928995098",205 nM
COc1cccc(C2=C(c3c(C)n(C)c4ccccc34)C(=O)NC2=O)c1 [RO3300167-000],potency estimated from few doses,"AURKA; compound concentrations: 100 nM and 1000 nM (sheet 'Samples'), CATDS: 0.14578513534179899",490 nM
same,potency estimated from few doses,"STK4; compound concentrations: 100 nM and 1000 nM (sheet 'Samples'), CATDS: 0.12261986260266899",646 nM
CCC(CC)(CC)n1cnc2c(N)ncnc21 [SKF-97620],potency estimated from few doses,"ATM; compound concentrations: 100 nM and 1000 nM (sheet 'Samples'), CATDS: 0.160358426493935",43.6 nM
same,potency estimated from few doses,STK16; CATDS: 2.4791853580208099E-2,1810 nM
